SMILES strings stand for the structures. Calls of active or inactive are those of the source. The rule behind the calls is not given here.

This assay can be described thus: Brca1-Bard1 BiLC signal decrease – luminescence, single concentration, counter-screen for Mdm2/MdmX interaction inhibitor project, confirmation (AID 504668). Particulars: Brca1/Bard1 bimolecular luciferase complementation counterscreen, at 8 µM, stronger effect = higher value.
`Cc1ccc(C)c(NC(=S)NC(NC(=O)/C=C/c2ccccc2)C(Cl)(Cl)Cl)c1` (stereo not given): the inhibition was 31.4% (active).
The same measure for `COC(=O)[C@@H]1C[C@]2(OC(=O)c3ccccc3)C=CC(=O)C[C@@H]2N1C(=O)OCc1ccccc1`: 34.4% (active); for `COc1ccc(Cl)cc1NC(=O)c1nnn(CC(=O)Nc2ccc(OC)c(OC)c2)c1N`: 31.7% (active).
As for `CCOC(=O)/C=C/C(=O)Nc1ccc(Oc2ccccc2)cc1`, the figure is 24.1% (active); as for `c1ccc(CCc2nn3c(-c4ccncc4)nnc3s2)cc1`, 33.7% (active); as for `CCOC(=O)c1nc(NNC(=O)c2ccc([N+](=O)[O-])cc2)sc1C`, 27.4% (active).
The same measure for `Cc1cc(NC(=O)c2ccc(F)cc2F)n(-c2nc3ccccc3[nH]2)n1`: 29.6% (active); for `CC(=O)/C(C#N)=C1\NC(=O)C(Cc2ccc(C)c(Cl)c2)S1` (stereo not given): 31.8% (active).
Regarding `C/C(=N\NC(=O)COc1cccc(C)c1)c1ccc2ccccc2c1O`, the inhibition was 33.6% (active).
As for `Cc1ccc(/C=C/C(O)=C2/C(=O)N(C)C3(C)CC2c2ccccc2O3)cc1` (stereo not given), the figure is 30.1% (active); as for `Oc1ccc(COCc2ccccc2)c2cccnc12`, 28.7% (active); as for `N#CC(c1ccc(Cl)cc1)c1ccc2c(C(F)(F)F)cc(C(F)(F)F)nc2n1` (stereo not given), 24% (active).
Regarding `CC(C)C(=O)NC(c1ccco1)c1ccc2cccnc2c1O` (stereo not given), the inhibition is 24% (active).
As for `Cc1ccc(C(=O)N2C(CC(=O)Nc3ccc(Cl)cc3)C(=O)NC3CCCCC32)cc1` (stereo not given), the figure is 24.8% (active); as for `Oc1ccc(N=Nc2ccc3c(c2)OCCO3)c2ncccc12`, 26.2% (active).
As to `CC(C)CC(=O)NC(c1cccs1)c1ccc2cccnc2c1O` (stereo not given), the inhibition is 25.3% (active).
The same measure for `CCOC(=O)Cn1c(-c2nonc2NC(=O)c2ccccc2F)nc2ccccc21`: 34.7% (active).
The same measure for `COc1ccc(CCNC(=O)c2cc3c(=O)n4ccccc4nc3n(Cc3ccco3)c2=N)cc1OC`: 26.2% (active); for `CCC(C)n1c(=O)c(C(=O)Nc2ccccc2S(N)(=O)=O)c(O)c2ccccc21` (stereo not given): 30.8% (active).
As for `CCC(NC(=O)Nc1nnc(C(F)(F)F)s1)(C(F)(F)F)C(F)(F)F`, the figure is 26.3% (active); as for `Cn1c(C(=O)NCc2ccccc2)cc2oc3ccccc3c21`, 32.1% (active).
As to `COc1ccc([C@@H]2[C@@H]3C(=O)N(C(C)(C)C)C(=O)[C@@H]3[C@]3(Cc4ccccc4)C(=O)N(c4ccc(C(F)(F)F)cc4)C(=O)N23)cc1`, the inhibition was 27.8% (active).
The same measure for `Cn1c(=O)c(C#N)c(-c2ccc(F)cc2)c2cc(C(=O)c3cc(Cl)cc(Cl)c3O)cnc21`: 29.6% (active); for `O=C(CCCN1C(=O)/C(=C\c2ccccc2)SC1=S)Nc1ccc(O)cc1`: 33.2% (active).
As for `CC(=O)N1CCN(c2ccc(NC(=O)c3ccc([N+](=O)[O-])o3)cc2Cl)CC1`, the figure is 26.6% (active); as for `COc1ccc(C(=O)C(CN2CCCC2)c2ccccc2)cc1` (stereo not given), 27.6% (active); as for `O=C1c2ccccc2NC(c2ccc(-c3ccc(Br)cc3)o2)N1O` (stereo not given), 31% (active).
The same measure for `O=C(N/N=C/c1cc(Br)cc(Br)c1O)c1cccc(S(=O)(=O)N2CCOCC2)c1`: 29.6% (active); for `Cc1c(CN(C)C)c2c(n1Cc1ccccc1)C(=O)c1ccc(Br)cc1-2`: 29.6% (active).
For `O=C(COc1ccc([N+](=O)[O-])cc1)Nc1nc(-c2ccccn2)cs1`, the inhibition is 35.6% (active).
The same measure for `Cc1c(Cl)c([N+](=O)[O-])nn1Cc1ccc(C(=O)N/N=C\c2cc(Cl)ccc2O)o1`: 32.4% (active); for `Cc1cccc(C(=O)NC(C(=O)Nc2nc(-c3ccccn3)cs2)C(C)C)c1` (stereo not given): 30.7% (active); for `COc1ccccc1-n1c(-c2ccccc2)c[n+]2c1CCc1ccccc1-2`: 29% (active).
Regarding `O=c1c2ccccc2nc(COc2ccccc2)n1/N=C/c1ccc(O)cc1O`, the inhibition is 31% (active).
The same measure for `N=c1c(S(=O)(=O)c2ccc(Cl)cc2)cc2c(=O)n3ccccc3nc2n1CCc1ccccc1`: 24.9% (active); for `CC(C)c1cccc(O)c(=O)c1`: 27.6% (active).
The same measure for `CN(C(=O)c1ccc(S(=O)(=O)c2cccc(Cl)c2)c([N+](=O)[O-])c1)C1CCCCC1`: 28.9% (active).
On to `Clc1cc2cccnc2c2ncccc12`, for which the inhibition was 31.6% (active).
As to `Cc1ccc(/C=N/NC(=O)c2c(-c3ccccc3)noc2C)c(O)c1`, the inhibition was 31.1% (active).
The same measure for `Oc1ccc(N=Nc2ccccc2C(F)(F)F)c2cccnc12`: 23.3% (active).

The record behind these values is PubChem BioAssay.
